Reference: the supplement of paper PMC11417369
Whole data set: some 25,000 sequences, median “ln(normalized median fluorescence intensity)” near 9.3, cut for the highest 2% near 10. The sample holds the highest values, similar sequences and a random draw of the others, so the mix is not that of the screen.

The sequences below were run on PF3D7_0420300 AP2 domain 1 (GST-tagged) (assay: gcPBM binding intensity (ln(normalized median fluorescence intensity)); higher = stronger DNA binding).
How it was run: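 Probes on an Agilent 4 × 180k array were primer-extended, double-stranded and 36 bp long, taken from intergenic genomic regions, with negative controls added. GST-tagged P. falciparum DNA-binding domains from E. coli, about 25 μg on average, were applied to the array for 1 h in 1× PBS containing 1% milk, 0.2 mg/ml BSA, 0.5% salmon testes DNA and 0.03% Triton X-100. Binding intensity, obtained after Alexa488 anti-GST antibody detection and a 488 nm scan, is the highest Masliner-normalised natural-log median intensity across replicate spots of either probe orientation.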

Question: For “AACATATACACGAACACACACACATATATATATATA [CACACA_site502]”, which “gcPBM binding intensity (ln)” value is on record?
Answer: 10.1

Question: “TTTCCTTTTTTAATATGTACACATATTATTATATCT [XGTACX_site3079]” was tested. Which “gcPBM binding intensity (ln)” value did it give?
Answer: 9.45

Question: “AAAAAAAAAAAACATACACACACATATATATATATA [CACACA_site8452]” was tested. Which “gcPBM binding intensity (ln)” value did it give?
Answer: 9.9

Question: For “AATAAAAAGTAATAATAACGTATAATTTATTATACT [TGCATGCA_negctrl_site414]”, which “gcPBM binding intensity (ln)” value is on record?
Answer: 9.14

Question: With “TATATATATAGACACACACACACATATATATATATA [CACACA_site9366]” as the sequence, how does the “gcPBM binding intensity (ln)” value read?
Answer: 10

Question: Which “gcPBM binding intensity (ln)” value does the source give for “AAAAAAAAAAAAAGTACACACATACAGATAAATATA [CACACA_site5067]” here?
Answer: 9.66

Question: How did the “gcPBM binding intensity (ln)” value turn out when “TTGTGTTTTATTATTTTATTATTACTATTATAATGT [GTGCAC_negctrl_site484]” was run?
Answer: 9.62

Question: Which “gcPBM binding intensity (ln)” value does the source give for “TATAAATATACACCCACACACATATATATATATATA [CACACA_site3745]” here?
Answer: 9.66

Question: With “TTAAAATGTTGTAACGTGCACATTTTGTGGAAATCA [GTGCAC_site9559]” as the sequence, how does the “gcPBM binding intensity (ln)” value read?
Answer: 9.07

Question: With “TATATATATATATATACACACACACTAATAAAAAAA [CACACA_site8426]” as the sequence, how does the “gcPBM binding intensity (ln)” value read?
Answer: 10

Question: How did the “gcPBM binding intensity (ln)” value turn out when “AGGAATATCGAAAACTGTACTTGTATGTTTCATAAA [XGTACX_site6143]” was run?
Answer: 9.02

Question: “CACCCATAGAAACACACACACGCATAAAAAAAAAAA [CACACA_site1513]” was tested. Which “gcPBM binding intensity (ln)” value did it give?
Answer: 9.71

Question: “ATTTATATTTGTATTTGTACTTATATTTATATTTAT [XGTACX_site1540]” was tested. Which “gcPBM binding intensity (ln)” value did it give?
Answer: 9.64

Question: With TATATATATATAATAGTGCATAAATAAATATATAAA as the sequence, how does the “gcPBM binding intensity (ln)” value read?
Answer: 9.28

Question: Which “gcPBM binding intensity (ln)” value does the source give for “CCATAAAAAGGATACACACACACACCGACATATATA [CACACA_site4653]” here?
Answer: 10.2

Question: For “AAAGAAAAAAAAAAAACACACAAAAAAAATCAAAAT [CACACA_site2871]”, which “gcPBM binding intensity (ln)” value is on record?
Answer: 9.94

Question: Which “gcPBM binding intensity (ln)” value does the source give for “TATAAAAATATATGCACACAAATAAAAAATTATATA [CACACA_site3629]” here?
Answer: 9.44

Question: Which “gcPBM binding intensity (ln)” value does the source give for “TAATATATGTATTGCACACCTATAACCATTATTTCT [CACACA_site1498]” here?
Answer: 9.51

Question: “TACATATATTATTGCACACATATAAAATACCCCCAA [CACACA_site3895]” was tested. Which “gcPBM binding intensity (ln)” value did it give?
Answer: 9.82

Question: “TTAATTAGAAATCATACACACATATAAATAAATATA [CACACA_site6225]” was tested. Which “gcPBM binding intensity (ln)” value did it give?
Answer: 9.6

Question: “TACATGCAAAAAATTCCACACACACCCCCACATATA [CACACA_site8329]” was tested. Which “gcPBM binding intensity (ln)” value did it give?
Answer: 10.2

Question: Which “gcPBM binding intensity (ln)” value does the source give for “TAAAAAAAATAGCATACACACATATATACCTATATA [CACACA_site4535]” here?
Answer: 9.72

Question: With “ATATATGATGTAAAAGCACACATATATATATATATA [CACACA_site9330]” as the sequence, how does the “gcPBM binding intensity (ln)” value read?
Answer: 9.21

Question: With “ATAAAAAAAGGACACACACACATATATTTATTTATA [CACACA_site7438]” as the sequence, how does the “gcPBM binding intensity (ln)” value read?
Answer: 10.1

Question: For “ATAACATATATATATACACACACATATATATATGAA [CACACA_site7983]”, which “gcPBM binding intensity (ln)” value is on record?
Answer: 9.79

Question: With “AAGTACATACATAAAACACACACATATATATATATA [CACACA_site8541]” as the sequence, how does the “gcPBM binding intensity (ln)” value read?
Answer: 9.59

Question: With “TATATTGAAAATAAAACATGCAATCACTCATACATA [TGCATGCA_site248]” as the sequence, how does the “gcPBM binding intensity (ln)” value read?
Answer: 9.36

Question: Which “gcPBM binding intensity (ln)” value does the source give for “AAAAAAAAAAAACACACACACACACCCAAATATATA [CACACA_site150]” here?
Answer: 10.1

Question: Which “gcPBM binding intensity (ln)” value does the source give for “TATGAAATATTTATACACAGAACTTCATAATTTTCA [TGCATGCA_negctrl_site509]” here?
Answer: 9.04

Question: “TAAATATTATATTTATGTACATAAGTTTTTTTTAAT [XGTACX_site3559]” was tested. Which “gcPBM binding intensity (ln)” value did it give?
Answer: 9.08

Question: “ACAAAAAAAAAAAAAATACACACACATAAAAAAAAA [TGCATGCA_negctrl_site333]” was tested. Which “gcPBM binding intensity (ln)” value did it give?
Answer: 9.72

Question: How did the “gcPBM binding intensity (ln)” value turn out when “CATACATACATACATACACACATACCTATATTTATA [CACACA_site6769]” was run?
Answer: 9.79

Question: Which “gcPBM binding intensity (ln)” value does the source give for “AATTAGATACTAACAAGTACATATATATATATATAT [XGTACX_site2252]” here?
Answer: 9.59

Question: “TCAAATAATTTGTTGACACACACACCCACATACATA [CACACA_site8717]” was tested. Which “gcPBM binding intensity (ln)” value did it give?
Answer: 9.85

Question: Which “gcPBM binding intensity (ln)” value does the source give for “TAGACTCCCAGACACACACACACACCCATATAATAT [CACACA_site593]” here?
Answer: 10.2

Question: For “ATAATATAAATATACACACACACATATATATATATA [CACACA_site2905]”, which “gcPBM binding intensity (ln)” value is on record?
Answer: 9.91

Question: With “CATACATACAGACACACACACATATTTATATTTATA [CACACA_site6172]” as the sequence, how does the “gcPBM binding intensity (ln)” value read?
Answer: 9.94

Question: How did the “gcPBM binding intensity (ln)” value turn out when “ATAAAAAAAAGAAAAACACACACATATATATATATA [CACACA_site8243]” was run?
Answer: 9.61

Question: How did the “gcPBM binding intensity (ln)” value turn out when “CAAAAAAAGTTATACACACACACACGGATATAAATA [CACACA_site6619]” was run?
Answer: 10.1

Question: For “AAAAAAAAAAAACACACACACACAAATACATACACA [CACACA_site706]”, which “gcPBM binding intensity (ln)” value is on record?
Answer: 10.2

Question: How did the “gcPBM binding intensity (ln)” value turn out when “ATTACATACACGCGCACACACAAAAAAAAAAAAAAA [CACACA_site1334]” was run?
Answer: 9.57

Question: For “CACACCCACCAACACACACACAAAAAAAAAAAGAAA [CACACA_site500]”, which “gcPBM binding intensity (ln)” value is on record?
Answer: 9.59

Question: With “CACAAACACCCAAACACACACACACCGACATACATA [CACACA_site4410]” as the sequence, how does the “gcPBM binding intensity (ln)” value read?
Answer: 10

Question: “AAGAAATATTTATACACACACACAAACATATATATA [CACACA_site1912]” was tested. Which “gcPBM binding intensity (ln)” value did it give?
Answer: 10.2

Question: “AGAAAAGAGAAATGGGCACACACACCCATATTATAT [CACACA_site8433]” was tested. Which “gcPBM binding intensity (ln)” value did it give?
Answer: 9.66

Question: Which “gcPBM binding intensity (ln)” value does the source give for “TGGGAATAAAAACACACACACACACCGATATATATA [CACACA_site5875]” here?
Answer: 10.3
